SW480 rereplic = DNA re-replication induction in SW480 cells; SW480 DNA re-replication, Hoechst DNA content imaging, 48 h; Potency, µM (top dose mostly 46.1 µM), hits mostly activators; AID 624297; actives 1.8% (n = 340,000); further: nearly all actives have a fitted effect of over 55% in size
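Image-based read-out: total Hoechst fluorescence of nuclei (405 nm excitation, 500-530 nm emission), with hits raising the fraction of high-intensity nuclei. SW480 colon cells incubated 48 hr with compounds at 37 C.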
MCF10A rerep = induces DNA re-replication in MCF 10a normal breast cells | MCF 10A DNA re-replication, Hoechst nuclear intensity, 48 h | Potency, µM (doses to about 46.1 µM), hits mostly activators | actives 2.9% (n = 350,000) | AID 624296; further: nearly all actives have a fitted effect of over 50% in size
KB-V1 cytotox = kills drug-selected multidrug resistant KB-V1 cells; KB-V1 MDR cells viability, CellTiter-Glo, 72 h; Potency, µM (highest dose often 46.1 µM), usual class: cytotoxic; actives 3.4% (n = 400,000); AID 1347076; further: nearly all actives have a fitted effect of over 60% in size
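KB-V1 MDR subline cells in DMEM (phenol-red free, 10% FBS) exposed to compounds in qHTS concentration series for 72 h at 37 degrees C. Viability read by CellTiter-Glo luminescence; concentration-effect curves fitted after normalization and correction.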
HT1080-NT tox = kills 2HG-producing HT-1080-NT fibrosarcoma cells; AID 686970; HT-1080-NT fibrosarcoma viability, CellTiter-Glo ATP luminescence, 48 h; Potency, µM (doses to about 46.1 µM), actives largely listed as cytotoxic; actives 1.6% (n = 360,000);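 further: NT is the 2HG producing partner of a matched IDH1 knockdown line; nearly all actives have a fitted effect of over 55% in size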
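Compounds were tested in concentration-response format on HT-1080-NT cells for 48 hours at 37 degrees C. Cell viability came from CellTiter-Glo luminescence; curves were classified by r2, response magnitude and activity.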
KB-3-1 tox = kills parental KB-3-1 adenocarcinoma cells; KB-3-1 viability, CellTiter-Glo ATP luminescence, 72 h; Potency, µM (series often up to 46.1 µM), most hits filed as cytotoxic; actives 1.4% (n = 400,000); further: nearly all actives have a fitted effect of over 60% in size
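Screening of KB-3-1 cells (DMEM, 10% FBS, phenol-red free) ran from lowest to highest compound concentration; after 72 h at 37 °C viability was read luminescently and curves fitted.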
HT1080 IDH1KD tx = HT-1080 IDH1 knockdown cell toxicity (counter line); HT-1080 IDH1 knockdown viability, ATP luminescence, 48 h; Potency, µM (titrated, usually from 46.1 µM), hits mostly cytotoxic; actives 2% (n = 360,000)
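Knockdown cells (IDH1KD HT-1080) received compounds 2 h after plating at 750 cells/well and were kept 48 h at 37 °C in 5% FBS RPMI. A CellTiter-Glo luminescence read gave % activity for curve fitting.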
Numbers stand for hits; n = inactive; u = inconclusive; x = no result shown; [ ] = dose if it differs, or a comment. In the library only some 7.9% were active in any assay of this set; here they are far more common. The call rests on the fitted dose curve; in most records, active means well fitted curve in the direction sought with a large enough effect; inconclusive means small, poorly fitted or top-dose-only effect, or another doubt; inactive means no such curve, though single readings can be large; an effect the other way counts as inactive or inconclusive.

SMILES	SW480 rereplic	MCF10A rerep	KB-V1 cytotox	HT1080-NT tox	KB-3-1 tox	HT1080 IDH1KD tx
CC1CC(C)CN(C(=O)C2CCN(C(=O)Nc3ccccc3)CC2)C1 (configuration not stated)	n	n	20.6µM	n	n	n
CSc1ccc(Cl)c(C(=O)Nc2ccc(Cl)cn2)c1	21µM	21µM	n	6.5µM	23µM	5.8µM
CCn1cc(CN(C)C(=O)/C=C/c2ccc([N+](=O)[O-])cc2)c(C)n1	n	n	18µM	n	n	n
CCCC(C)NNC(=O)c1cc2ccccc2[nH]1 (configuration not stated)	n	n	n	n[9.24 µM]	n	n
Cc1cccc(-n2c(=O)c3ccccc3n(Cc3ccccc3)c2=O)c1	x	x	n	x	n	x
Cc1cc2nc3c(=O)[nH]c(=O)nc-3n(CC(O)C(O)C(O)COP(=O)(O)O)c2cc1C (configuration not stated)	n	n	x	x	x	x
CC[C@H](c1ccc(O)cc1)[C@@H](CC)c1ccc(O)cc1	n	11µM	x	x	x	x
CCN(C(=O)CN(C)S(=O)(=O)c1ccc2c(c1)n(C)c(=O)c(=O)n2C)c1cccc(C)c1	x	x	n	x	n	x
CC(C)N(C(=O)NC(=O)Nc1ccc(S(=O)(=O)N2CCCC2)cc1)S(C)(=O)=O	n	0.65µM	n	n	n	n
COc1ccc(/C=N\NC(=O)c2ccc(-c3ccccc3)cc2)c(OC)c1OC	n	n	n	n	n	n
Cc1ccccc1-n1nc2c(c1NC(=O)c1ccco1)CS(=O)(=O)C2	n	n	n	n	n	n
COC(=O)c1c(NC(=O)COc2cc(C)c(Cl)c(C)c2)sc2c1CCCC2	x	x	u	x	n	x
CN(C)S(=O)(=O)c1cccc(NC(=O)CCNC(=O)Nc2ccccc2)c1	n	n	n	n	n	n
O=C(N/N=C/c1sc(=O)[nH]c1-[n+]1ccc2ccccc2c1)c1ccccc1[O-]	n	n	u	n	8.2µM	n
CCOC1=C2[C@H](c3ccccc3)N(S(=O)(=O)c3ccc(C)cc3)C[C@H]2n2c(=O)n(-c3ccccc3)c(=O)n2C1	x	x	n	u	n	n
CC(C)(C)c1ccccc1OCC(=O)Nc1ccccc1C(=O)NCc1cccnc1	n	u	18.4µM	u	n	u
CC(=O)N(Cc1ccc(F)cc1)C1=C(NCc2ccccc2)C(=O)c2ccccc2C1=O	u	u	n	4.47µM	u	5.01µM
O=c1[nH]c2ccc(Cl)cc2c(-c2ccccc2)c1SC(=S)N1CCCCC1	n	u	n	u	n	16.4µM
CCCCN(CC)CCCNC(=O)c1cc2c(=O)n(C)c3ccccc3c2n1C	n	u	n	n	16.4µM	n
Cc1ccc(N/C(=N/S(=O)(=O)c2cccs2)c2ccccc2)c(C)c1	u	u	9.2µM	u	u	n
O=C(N/N=C/c1ccco1)C1CC1(c1ccccc1)c1ccccc1 (configuration not stated)	n	n	21µM	n	n	n
O=C(NCCN1CCOCC1)c1ccc2c(c1)N(Cc1ccccc1)C(=O)c1ccccc1S2	n	u	n	n	n	n
Cc1cc(OCC(=O)Nc2sc3c(c2C#N)CC(C)(C)NC3(C)C)c(C(C)C)cc1Cl	n	18.4µM	n	n	n	n
Cc1cc(Nc2ccc3c(c2)OCCO3)c2cc(Cl)ccc2n1	n	n	14.6µM	n	n	n
O=C1NC(Cc2ccccc2)c2nc3ccc(Cl)cc3c(=O)n2-c2cc3ccccc3cc21 (configuration not stated)	x	x	n	n	u	u
SMILES	SW480 rereplic	MCF10A rerep	KB-V1 cytotox	HT1080-NT tox	KB-3-1 tox	HT1080 IDH1KD tx
O=C(Cn1cnc2onc(-c3ccc(F)cc3)c2c1=O)Nc1cccc(C(F)(F)F)c1	x	x	u	x	n	x
COc1ccccc1C(=O)NCCC(=O)NCCCSc1ccccc1	n	n	20.6µM	n	n	n
O=C1NC(=O)c2cc(Nc3ccccc3)c(Nc3ccccc3)cc21	x	x	x	n	x	n
Fc1cccc(NCc2ccccc2-c2nnc(-c3ccccc3Cl)o2)c1	x	x	n	x	n	x
CCC(C(=O)N1CCN(S(C)(=O)=O)CC1)c1ccccc1 (configuration not stated)	n	n	n	n	n	n
Cc1nn(Cc2ccc(Cl)cc2Cl)c(C)c1NC(=O)CCl	n	u	18µM	u	15µM	u
S=C(Nc1ccccc1)N1CCCCCC1	n	n	n	n	n	n
COc1ccc(C2c3ccc4ccccc4c3Oc3ncn(CCO)c(=N)c32)cc1OC (configuration not stated)	u	n	u	n	n	n
Cc1cccc(C)c1OCC(O)CNS(=O)(=O)c1ccccc1C(=O)N1CCCCC1 (configuration not stated)	n	n	4.6µM	n	n	n
Cc1ccc(CN2CCCn3nc(C(=O)NCCc4ccccc4Cl)cc3C2=O)cc1	x	x	n	x	n	x
CCN(C(=O)COC(=O)/C=C/c1c(C)nn(Cc2ccc(C)cc2)c1C)C1CCS(=O)(=O)C1 (configuration not stated)	16.4µM	n[9.22 µM]	n	n	n	n
COC(=O)C1=CN(Cc2ccc(C)cc2)C=C(C(=O)OC)C1c1ccc(F)c(F)c1	4.61µM	23.1µM	u	n	n	n
C[C@]12CCC(=O)C=C1CC[C@@H]1[C@@H]2[C@@H](O)C[C@@]2(C)[C@H]1CC[C@]2(O)C(=O)COP(=O)(O)O	n	n	x	x	x	x
Cc1cc(C)cc(NC(=O)CSc2ccc(-c3cccs3)nn2)c1	n	n	n	n	n	n
CCc1ccc(NC(=O)Cn2c(=O)n(CCC(=O)NCCc3ccc(OC)c(OC)c3)c(=O)c3ccccc32)cc1	x	x	n	x	n	x
COc1ccc(C(C#N)=Cc2ccccc2OC)cc1	x	x	8.2µM	u	16.4µM	u
CCC(C(=O)Nc1cccc(C#N)c1)n1nc(-c2ccccc2)ccc1=O (configuration not stated)	x	x	u	x	n	x
COCCNC(=O)CN1C(=O)c2cccnc2Oc2ccc(Cl)cc21	x	x	n	x	u	x
CCOC(=O)C1=C(C)Nc2sc(C(=O)c3ccc(C)cc3)c(N)c2C1c1ccc(C(=O)OC)cc1 (configuration not stated)	18µM	3.7µM	n	n	n	n
CCc1ccccc1Oc1nc(NC(C)C)nc2ccsc12	x	x	n	n	n	n
COc1cc(C2C3=C(CCCC3=O)Nc3[nH]n(-c4ccccc4)c(=O)c32)ccc1OC(C)=O (configuration not stated)	21µM	7.3µM	n	n	n	n
CC(=O)[C@@]1(O)Cc2c(O)c3c(c(O)c2[C@H](O[C@H]2C[C@H](N)[C@H](O)[C@H](C)O2)C1)C(=O)c1ccccc1C3=O	x	x	u	x	0.184µM	x
Cc1nc2sc(C(N)=O)c(N)c2c2c1CCCC2	u	u	21µM	n	n	n
Cn1c(CCCOc2ccc(Cl)cc2Cl)nnc1SCC(=O)Nc1cccc(F)c1	n	u	n	u	n	n
CCOC(=O)C1(Cc2ccc(OC)cc2)CCN(C(=O)c2cccc3nccnc23)CC1	n	n	u	n	n	n
O=C(c1ccc2ncsc2c1)N1CCN(c2cccc(C(F)(F)F)c2)CC1	u	13µM	u	8.2µM	u	8.2µM
CC(C)c1ccc(C2=NC(c3ccncc3)=Nc3ccc(F)cc3N2)cc1	x	x	n	x	n	x
COc1ccccc1CN1CCNC(=O)C1=O	x	x	n	x	n	x

Source: PubChem (National Center for Advancing Translational Sciences (NCATS))
